NIH3T3 tox: kills NIH 3T3 cells | NIH 3T3 viability, CellTiter-Glo ATP luminescence, 48-72 h | Potency, µM (doses to about 96.7 µM), usual class: inhibitors | AID 1345082 | 94,000 compounds, 4.3% hits; further: nearly all actives have a fitted effect of over 55% in size
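Viability of NIH 3T3 cells after 48 or 72 hr compound treatment at 37 °C was assessed by CellTiter-Glo, with luminescence imaged following a 10 min room-temperature step.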
GPT2 inh: blocks human glutamate pyruvate transaminase 2 | Potency, µM (highest dose often 57.7 µM), hits mostly inhibitors | 100,000 compounds, 0.25% hits | Recombinant GPT2, coupled pyruvate oxidase/HRP Amplex Red fluorescence | Q8TD30; further: nearly all actives have a fitted effect of over 60% in size
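Inhibition is scored from Amplex Red fluorescence generated when pyruvate oxidase and HRP act on pyruvate released by GPT2. Reactions contain 10ng/uL enzyme, 250uM a-KG and 2mM L-alanine and run 30 min at room temperature.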
NPR1 antag: antagonists of human natriuretic peptide receptor Npr1. P16066. HEK293 hNpr1 GloSensor cGMP, ANP-stimulated luminescence. Potency, µM (series often up to 46.3 µM), hits mostly inhibitors. 76,000 compounds, 1.6% hits; calls by dose curve; further: nearly all actives have a fitted effect of over 60% in size
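HEK293 cells stably expressing human Npr1 and cGMP GloSensor pGS-40F, loaded 2 h with 2% GloSensor reagent, given compound 30 min at room temperature. Luminescence read before and 20 min after 0.1 nM hNppA.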
Luciferase inh: Photinus pyralis luciferase inhibition. P08659. purified P. pyralis luciferase, luminescence, biochemical. Potency, µM (series often up to 115 µM), usual class: inhibitors. 76,000 compounds, 2.5% hits. AID 1347043; further: nearly all actives have a fitted effect of over 65% in size
Target sequence (P08659 whole entry, looked up): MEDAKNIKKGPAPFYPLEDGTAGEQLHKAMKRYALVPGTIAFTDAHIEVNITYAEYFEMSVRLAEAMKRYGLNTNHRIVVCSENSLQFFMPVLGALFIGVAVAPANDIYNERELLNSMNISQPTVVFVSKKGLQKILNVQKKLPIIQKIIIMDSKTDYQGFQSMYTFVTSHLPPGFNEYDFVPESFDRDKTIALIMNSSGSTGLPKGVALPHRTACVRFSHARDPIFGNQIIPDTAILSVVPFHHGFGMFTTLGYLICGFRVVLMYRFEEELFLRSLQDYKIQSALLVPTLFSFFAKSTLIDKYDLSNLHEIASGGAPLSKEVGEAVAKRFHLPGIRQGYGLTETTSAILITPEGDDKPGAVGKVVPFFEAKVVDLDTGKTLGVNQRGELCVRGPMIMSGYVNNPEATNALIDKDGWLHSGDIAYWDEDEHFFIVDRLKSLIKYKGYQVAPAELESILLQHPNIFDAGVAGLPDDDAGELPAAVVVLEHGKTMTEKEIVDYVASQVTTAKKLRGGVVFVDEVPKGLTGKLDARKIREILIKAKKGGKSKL
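Cell-free enzyme assay, 10nM P. pyralis luciferase, luciferin and ATP each at 10uM. Inhibition profiled over a 6-point titration, read as luminescence.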
HEK cytotox: cytotoxic compounds in HEK 293 cells. HEK 293 viability, ATP luminescence (CellTiter-Glo), 48-72 h. 94,000 compounds, 6.6% hits. Potency, µM (top dose mostly 115 µM), most hits filed as inhibitors; further: nearly all actives have a fitted effect of over 60% in size
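Pintool-delivered compounds were incubated with HEK 293 cells (250 cells/well) at 37 degree Celsius for 48 or 72 hr. ATP-dependent luminescence (CellTiter-Glo) then reported remaining viable cells.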
NPR1 antag cnf: hNpr1 antagonism, confirmation assay. shares compounds with NPR1 antag. HEK293 hNpr1 cGMP GloSensor luminescence, ANP-stimulated. Potency, µM (series often up to 57.6 µM), actives largely listed as inhibitors. 1,400 compounds, 76% hits; calls by dose curve; further: nearly all actives have a fitted effect of over 70% in size
Npr2 selectivity: antagonizes human Npr2, subtype selectivity check. 1,400 compounds, 67% hits. AID 1347046. HEK293 hNpr2 GloSensor cGMP luminescence, CNP-stimulated. shares compounds with NPR1 antag. Potency, µM (series often up to 57.6 µM), actives largely listed as inhibitors; calls by dose curve; further: nearly all actives have a fitted effect of over 70% in size
FLuc inh counter: FLuc enzyme inhibition, Npr1 counter-screen | 1,400 compounds, 0.7% hits | purified FLuc enzyme, luminescence, Km substrate | Potency, µM (series often up to 57.6 µM), actives largely listed as inhibitors | shares compounds with NPR1 antag | AID 1347047
GloSensor ctrl: reduces cGMP signal in GloSensor control cells. HEK293 GloSensor cGMP, SNP-stimulated, luminescence. 1,400 compounds, 69% hits. AID 1347051. Potency, µM (series often up to 57.6 µM), most hits filed as inhibitors. shares compounds with NPR1 antag; calls by dose curve; further: nearly all actives have a fitted effect of over 70% in size
GPT2 conf: confirmation of human GPT2 inhibitors. shares compounds with GPT2 inh. GPT2 enzyme, coupled Amplex Red pyruvate fluorescence. Potency, µM, actives largely listed as inhibitors. 95 compounds, 90% hits. AID 1671187
Of the large screens only hits and unclear results are named; the others gave an inactive call (follow-up assays come after a bar, where shown). Shown are actives, neighbours in structure and some others; about 10% of the full set was active somewhere. Unless noted, the call rests on the fitted dose curve; in most records, active means well fitted curve in the direction sought with a large enough effect; inconclusive means small, poorly fitted or top-dose-only effect, or another doubt; inactive means no such curve, though single readings can be large; an effect the other way counts as inactive or inconclusive.

Cc1ccc(CN2CC(N(CC3CC3)C3CCOCC3)C2)cc1	none (no result: NPR1 antag, Luciferase inh)
COC(=O)[C@@H](C)NC(=O)[C@H]1CN(C(=O)c2cccnc2)CCN1C(=O)c1cccs1	none
CNC(=O)c1cccc(-c2cnc(Nc3ccc(N4CCOCC4)cc3)c3c2CCO3)c1	NIH3T3 tox inconclusive, GPT2 inh inconclusive, Luciferase inh 0.63µM, HEK cytotox 79µM | GPT2 conf 6.3
O=C(Nc1cccc(C(F)(F)F)c1)c1cc(-c2ccc[nH]2)n[nH]1	Luciferase inh inconclusive
Cc1cccc(-n2ncc3c2CCCC3NC(=O)c2c(F)ccc(F)c2F)c1C (centres undefined)	NIH3T3 tox inconclusive, NPR1 antag 5µM | NPR1 antag cnf 11µM | Npr2 selectivity 11µM | FLuc inh counter inactive | GloSensor ctrl 8.6µM
COc1ccc(Nc2ccc3c(n2)CN(Cc2ccc(C(F)(F)F)cc2)C(=O)CO3)cn1	NIH3T3 tox inconclusive, HEK cytotox inconclusive
CN(C)c1ccc2c(c1)CN(C(=O)c1cnccn1)CCO2	GPT2 inh inconclusive (no result: NPR1 antag, Luciferase inh) | GPT2 conf 0.86
CNC(=O)c1cccc(NC(=O)c2nc(C(O)c3ccccc3F)oc2C)c1 (centres undefined)	NIH3T3 tox inconclusive, NPR1 antag 35µM, HEK cytotox 79µM | NPR1 antag cnf 31µM | Npr2 selectivity 31µM | FLuc inh counter inactive | GloSensor ctrl 31µM
COc1ccc(C2=NOC3(CCN([S+](=O)([O-])c4cccc(C(F)(F)F)c4)C3)C2)cc1 (centres undefined)	NIH3T3 tox inconclusive, NPR1 antag 16µM, HEK cytotox inconclusive | NPR1 antag cnf inconclusive | Npr2 selectivity 31µM | FLuc inh counter inactive | GloSensor ctrl inconclusive
O=C1CCC2(CCN(c3nc4ccccc4s3)CC2)CN1Cc1cccnc1	NPR1 antag 13µM, HEK cytotox inconclusive | NPR1 antag cnf 17µM | Npr2 selectivity 19µM | FLuc inh counter inactive | GloSensor ctrl 15µM
O=C(c1cccc(Br)c1)N1CCN(c2cc(-c3cccs3)[nH]n2)CC1	NIH3T3 tox inconclusive, HEK cytotox inconclusive | NPR1 antag cnf inconclusive | Npr2 selectivity inconclusive | FLuc inh counter inactive | GloSensor ctrl inactive
O=C(CCn1ccn2nc3c(c2c1=O)CCCC3)N1CCN(c2ccc(F)cc2)CC1	NIH3T3 tox inconclusive, HEK cytotox inconclusive
Cc1ccc(CNC(=O)CCC2CCN(S(=O)(=O)c3ccccc3)CC2)cc1	NIH3T3 tox inconclusive | NPR1 antag cnf inactive | Npr2 selectivity inactive | FLuc inh counter inactive | GloSensor ctrl inactive
CC/C=C\C(O)C(O)C1=C(C)C(=O)C2(O1)C(=O)NC(OC)(C(=O)c1ccccc1)C2O (centres undefined)	none (no result: NIH3T3 tox, NPR1 antag, Luciferase inh, HEK cytotox)
COc1ccccc1-c1[nH]nc2ncc(C(=O)NCC3CC3)nc12	NIH3T3 tox inconclusive, NPR1 antag inconclusive, HEK cytotox inconclusive | NPR1 antag cnf inconclusive | Npr2 selectivity 25µM | FLuc inh counter inactive | GloSensor ctrl inactive
COc1ccc(N2CC(C)(NC(C)=O)C2)cc1	none (no result: NIH3T3 tox, GPT2 inh, NPR1 antag, Luciferase inh, HEK cytotox) | GPT2 conf 3.5
CN(C)c1cccc(-c2cnc3[nH]cc(CC(=O)N4CCOCC4)c3c2)c1	NIH3T3 tox inconclusive, NPR1 antag 32µM, HEK cytotox 79µM | NPR1 antag cnf 22µM | Npr2 selectivity 28µM | FLuc inh counter inconclusive | GloSensor ctrl 25µM
CC1=NS(=O)(=O)N(C)C=C1C(=O)OCc1noc(-c2ccccc2C)n1	NIH3T3 tox inconclusive, NPR1 antag 10µM, HEK cytotox inconclusive | NPR1 antag cnf 11µM | Npr2 selectivity 17µM | FLuc inh counter inactive | GloSensor ctrl 11µM
O=C1COc2ccc(NCCc3ccccn3)nc2CN1Cc1ccc(C(F)(F)F)cc1	NIH3T3 tox inconclusive, NPR1 antag inconclusive, HEK cytotox inconclusive | NPR1 antag cnf inconclusive | Npr2 selectivity inconclusive | FLuc inh counter inactive | GloSensor ctrl inconclusive
COc1ccc2nc([C@H]3CCN(Cc4ccc(C(=O)O)cc4)C3)[nH]c2c1	Luciferase inh inconclusive
Cc1ccc([S+](=O)([O-])N2CCc3nc(-c4ccccc4)nc(-c4ccc(Cl)cc4)c3C2)cc1	GPT2 inh inconclusive (no result: NPR1 antag, Luciferase inh)
Cc1ccc(N2CCN(C(=O)C3CCCN(c4cnn(Cc5ccccc5)c(=O)c4)C3)CC2)cc1 (centres undefined)	NIH3T3 tox inconclusive, NPR1 antag 10µM, HEK cytotox 25µM | NPR1 antag cnf 17µM | Npr2 selectivity 19µM | FLuc inh counter inactive | GloSensor ctrl 15µM
Cc1nc(N2CCC(C(=O)NCc3cccc(Cl)c3)CC2)cc(C(F)(F)F)n1	NIH3T3 tox inconclusive, NPR1 antag 10µM, HEK cytotox inconclusive | NPR1 antag cnf 19µM | Npr2 selectivity 19µM | FLuc inh counter inactive | GloSensor ctrl 17µM
Cc1nnc(CN(C)C(=O)c2cccc(S(=O)(=O)N3CCOCC3)c2)o1	none
COCc1cc(C[C@@H]2CC[C@H](O)[C@@H](CNC3CCN(C)CC3)O2)no1	none
CC1(c2ccccc2)N(Cc2ccccc2C#N)C(=O)OC12CCN(C(=O)C1CCOCC1)CC2 (centres undefined)	NIH3T3 tox inconclusive
CC(C)c1noc(-c2cn(C3CCN(C(=O)c4cccc(Cl)c4)C3)nn2)n1 (centres undefined)	NIH3T3 tox inconclusive, NPR1 antag inconclusive, HEK cytotox inconclusive | NPR1 antag cnf 24µM | Npr2 selectivity 27µM | FLuc inh counter inactive | GloSensor ctrl 22µM
Cc1cnc(C(=O)NC2C[C@H]3CC[C@@H](C2)N3C(=O)c2ccc(C)s2)cn1 (some centres undefined)	none
CC1=NS(=O)(=O)N(C)C=C1C(=O)OCc1noc(-c2cccs2)n1	NIH3T3 tox inconclusive, NPR1 antag 10µM, HEK cytotox inconclusive | NPR1 antag cnf 22µM | Npr2 selectivity 19µM | FLuc inh counter inactive | GloSensor ctrl 22µM
